Measurements from PubChem BioAssay (EPA / NIEHS).
Active and inactive are the calls of the source. How the source made its calls: active means hit-call score of the fitted dose curve at least 0.9, where 1 is the maximum; inactive means score below 0.9.

Assay: CCTE_Deisenroth_DEVTOX-GLR_Pluri_CellCount: Viability Assessment in CCTE's DevTox GLR-Pluri Assay Evaluation of Total Cell Counts, Deisenroth Lab (AID 2284430)
Summary of the method: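 Cytotoxicity readout: fluorescent nuclei counts by high-content imaging, expressed as percent change relative to 0.2% DMSO. Human RUES2-GLR pluripotent line differentiated 48 h, dosed twice at 24-h intervals across 1 nM - 200 uM (10 points).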

## NC(=O)c1ccc(N)nc1
  outcome: inactive
